The list is not random: actives were taken first. Their share in the collection is about 1.9%.
PrPC TRFRET: cell surface PrPC inhibition, primary TR-FRET screen | P04156 | TR-FRET read-out | inhibition, % at 13.8 µM | actives 0.43% (n = 370,000) | AID 720596; in the data active means inhibition above about 24%; further: 0% = median of the test wells and 100% = reference compound wells
PrP UTR inh: inhibition of PrP 5' UTR reporter expression; inhibition, % (test concentration not listed); actives 0.35% (n = 340,000); cell-based PrP 5' UTR mRNA reporter, plate reader; AID 488862; in the data active means inhibition above about 52%; further: 0 = median of the neutral control wells
RecA splice inh: blocks M. tuberculosis RecA intein splicing. cell-free RecA intein splicing, fluorescence. actives 0.75% (n = 290,000). AID 2221. P9WHJ3. inhibition, % (test concentration not listed); in the data active means inhibition above about 30%; inconclusive means no clear call, values can overlap the other calls;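 further: 0% = vehicle wells and 100% = reference inhibitor control wells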
Target sequence (P9WHJ3 whole entry, looked up, canonical isoform): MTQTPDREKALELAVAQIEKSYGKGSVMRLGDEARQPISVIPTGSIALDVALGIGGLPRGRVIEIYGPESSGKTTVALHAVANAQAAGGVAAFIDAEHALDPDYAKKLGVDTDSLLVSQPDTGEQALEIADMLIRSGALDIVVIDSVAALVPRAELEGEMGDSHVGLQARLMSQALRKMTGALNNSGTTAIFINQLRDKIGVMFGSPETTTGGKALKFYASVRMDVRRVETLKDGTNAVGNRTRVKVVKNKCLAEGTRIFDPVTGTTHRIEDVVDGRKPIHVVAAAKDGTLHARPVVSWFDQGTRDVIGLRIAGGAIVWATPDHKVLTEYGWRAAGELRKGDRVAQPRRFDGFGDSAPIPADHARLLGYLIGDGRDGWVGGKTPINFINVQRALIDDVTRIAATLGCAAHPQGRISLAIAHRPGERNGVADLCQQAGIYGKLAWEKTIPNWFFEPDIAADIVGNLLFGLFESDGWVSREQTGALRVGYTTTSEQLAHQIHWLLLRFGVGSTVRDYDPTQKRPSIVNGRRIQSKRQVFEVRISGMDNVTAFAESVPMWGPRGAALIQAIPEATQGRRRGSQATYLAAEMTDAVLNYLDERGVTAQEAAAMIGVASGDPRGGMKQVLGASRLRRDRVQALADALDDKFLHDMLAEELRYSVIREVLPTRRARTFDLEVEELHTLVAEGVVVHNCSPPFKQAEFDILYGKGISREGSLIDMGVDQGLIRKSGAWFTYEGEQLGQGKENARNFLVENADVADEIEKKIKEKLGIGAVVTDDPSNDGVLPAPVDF
BJeLR lethal: kills HRASV12-expressing BJeLR cells; BJeLR (HRASV12) viability, CellTiter-Glo ATP luminescence, 48 h; AID 1554; inhibition, % (test concentration not listed); actives 0.17% (n = 300,000); in the data active means inhibition above about 50%; inconclusive means no clear call, values can overlap the other calls
SSB-PriA inh: K. pneumoniae PriA-SSBct interaction inhibition | AlphaScreen SSBct-PriA binding, biotinylated peptide | inhibition, % at 33 µM | actives 0.6% (n = 430,000) | AID 1272365; in the data active means inhibition mostly above about 37%, no sharp cut-off; inactive means mostly below about 20%;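 further: plate controls were negative control peptide for no effect and reference peptide for full effect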
PfHsp40 rescue: compounds rescuing yeast from Plasmodium falciparum HSP40 toxicity. S. cerevisiae expressing PfHsp40, growth rescue, ATP luminescence. growth rescue, % at 12.5 µM. actives 0.68% (n = 340,000); in the data active means growth rescue above about 28%, passing the limit was not always enough; inconclusive means no clear call, values can overlap the other calls;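 further: yeast W303a lacking pdr1 and pdr3 grown in galactose medium; growth measured after three days at 30 °C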
An asterisk follows results filed as active; ? = inconclusive; / = no result given; ! = not active in a repeat.

SMILES | PrPC TRFRET | PrP UTR inh | RecA splice inh | BJeLR lethal | SSB-PriA inh | PfHsp40 rescue
COc1ccc(-c2noc(-c3ccccc3F)n2)cc1 | -4 | -93 | 3 | 0 | 104* | 6
CCc1ccc(C2NC(=S)NC3=C2C(=O)N(c2ccccc2OC)C(c2ccc(CC)cc2)N3)cc1 (stereo not drawn) | -9 | -4 | 11 | 2 | 8 | -1
NCCc1nc(-c2ccncc2)no1 | / | / | / | / | 1 | /
CCOC(=O)c1cc(NC(=O)C2C3CCC(O3)C2C(=O)O)cc(C(=O)OCC)c1 (stereo not drawn) | 3 | -13 | -1 | 14 | 53* | -1
Cc1nn(-c2ccccc2)c(C)c1C1C(C#N)=C(N)Oc2n[nH]c(C)c21 (stereo not drawn) | 0 | -6 | 63* | 7 | -8 | -2
CCOC(=O)c1c(-c2ccc(C)cc2)csc1NC(=O)/C=C/c1cccs1 | / | / | / | / | -25 | /
CC(C)(C)C1CCc2sc(-c3nnc(CCl)o3)cc2C1 (stereo not drawn) | -5 | 48 | 51* | 7 | 1 | -1
COc1cc(C=NN(c2ccccc2)c2ccccc2)ccc1O | / | / | / | / | 18 | /
CCC(Cc1c(I)cc(I)c(N)c1I)C(=O)O (stereo not drawn) | 11 | -13 | / | / | 2 | 187*
S=c1nc(-c2sccc2OCc2ccc(Cl)cc2Cl)[nH][nH]1 | 3 | -26 | 0 | 1 | 2 | 45*
COc1cc(C2C(C#N)=C(N)Oc3c2c(-c2ccccc2)nn3-c2ccccc2)cc(OC)c1OC (stereo not drawn) | -5 | -20 | 70* | 3 | 10 | 0
COc1cc(/C=C(\C#N)C(=O)NCCc2ccccc2)cc(OC)c1O | -10 | -11 | 16 | -4 | -21 | 0
CC(C)(C)n1nnnc1C(c1cccs1)N(Cc1cccnc1)Cc1ccccc1Cl (stereo not drawn) | 1 | -4 | 35* | 0 | 3 | 0
CC1(N(O)C=C2C=CC=CC2=O)CCCCC1=O (stereo not drawn) | / | / | / | / | -4 | /
O=C(NCCn1ccnc1-c1ncccn1)c1ccccc1Cl | / | / | / | / | 78* | /
O=S1(=O)CCC(NS(=O)(=O)CCCCC(Cl)(Cl)Cl)C1 (stereo not drawn) | / | / | / | / | -3 | /
Cc1cccc(CS(=O)(=O)NCCCN2CCO[C@H](c3ccccc3)C2)c1 | / | / | / | / | -4 | /
COc1ccccc1NC(=O)Nc1ccc(N2CCCC2=O)c(C)c1 | / | / | / | / | -26 | /
Nc1nc2ccc(C(=O)O)cc2s1 | / | / | / | / | 89*! | /
Cc1ccc(C(=O)Nc2ncc(S(=O)(=O)c3ccc([N+](=O)[O-])cc3)s2)cc1 | / | / | / | / | -18 | /
Cc1nnc(N=c2ssnc2Cl)o1 | 5 | -20 | / | / | -10 | 362*
Cc1ccccc1NC(=S)N=Nc1c(O)n(C)c2ccc(S(=O)(=O)N3CCOCC3)cc12 | -13 | 4 | 41* | -3 | 14 | 1
O=C(c1ccco1)N(Cc1cccnc1)c1nc2cc3c(cc2s1)OCCO3 | / | / | / | / | 6 | /
O=C(N/N=C/c1ccc([N+](=O)[O-])s1)c1ccncc1 | / | 1 | -4 | -5 | / | 1
COc1cc(-c2c(C(C)=O)c(C)nc3c2C(=O)c2ccccc2-3)cc(OC)c1OC | -3 | -1 | 1 | 4 | -12 | 0
SMILES | PrPC TRFRET | PrP UTR inh | RecA splice inh | BJeLR lethal | SSB-PriA inh | PfHsp40 rescue
C=C(C)C(=O)Nc1cccc(C2=NOC3(C2)C[C@@H](C(N)=O)N(C(=O)c2ccc(OC)cc2)C3)c1 (stereo partly drawn) | / | -22 | 1 | 0 | 48* | -1
O=C(Cc1cc(-c2ccco2)on1)NCCC1=CCCCC1 | / | / | / | / | -7 | /
O=C(NC(=S)NNC(=O)c1cccs1)c1ccccc1 | -5 | -4 | 6 | 4 | 3 | 19
S=C(NNc1ccc2ccccc2c1)NC1CCCCC1 | 4 | -25 | 2 | 9 | 28 | 244*
Cc1ccc(C(N)=NOC(=O)N2c3ccccc3Sc3ccccc32)cc1 | / | / | / | / | 57* | /
Cc1ccc(C(=O)NC(CCc2ccccc2)C(=O)O)cc1 (stereo not drawn) | 10 | -29 | / | / | -6 | -2
O=C(Nc1nc(-c2ccccc2)cs1)c1ccccc1[N+](=O)[O-] | / | / | / | / | 84* | /
Cc1ccc2c(c1)N(CC(=O)NCc1cccs1)C(=O)CO2 | 0 | -30 | 0 | 8 | -3 | 0
O=C(NCc1ccc2c(c1)OCO2)c1ccccc1 | 6 | -31 | 1 | 0 | -7 | 0
Cc1[nH]c2ccccc2c1C(c1ccc([N+](=O)[O-])cc1)C(C#N)C#N (stereo not drawn) | / | / | / | / | 59 | /
CCN(CC)CCN1C(=O)/C(=C\c2ccc(Cl)c([N+](=O)[O-])c2)SC1=Nc1ccc(OC)cc1 | -24 | 6 | 11 | 88* | 9 | -1
CCN(CCCNC(=O)c1[nH]c(C)c(C(C)=O)c1C)c1cccc(C)c1 | 3 | -16 | -3 | 1 | 40* | 0
COc1ccc(-c2[nH]ncc2N=Nc2ccccc2)cc1 | 8 | -42 | 5 | -3 | 15 | 50*
Cc1csc(CN2CCN(C(=O)c3c(-c4ccccc4Cl)noc3C)CC2)n1 | / | / | / | / | -9 | /
Cc1cc2cc(CNC(=S)NC3CCCCC3)ccc2n1C | 5 | -10 | / | 2 | 59* | 0
O=C(/C=C/c1ccco1)c1cccc([N+](=O)[O-])c1 | -8 | 5 | / | / | 7 | 27*
CCc1nnc(N)o1 | / | / | / | / | -2 | /
NCCOc1ccc(-c2ccccn2)nn1 | / | / | / | / | 154* | /
O=C(CCCN1C(=O)/C(=C/c2ccccc2)SC1=S)Nc1ccc(C(=O)O)c(O)c1 | -11 | -31 | 38* | 2 | 7 | 0
COc1ccc(-c2cc(C(=O)N3CCN(c4ccccc4F)CC3)c3ccccc3n2)c(OC)c1 | 2 | -9 | 2 | -15 | -4 | 376*
NC(=O)C1CCN(C2CC(=O)N(c3ccc(F)c(Cl)c3)C2=O)CC1 (stereo not drawn) | -7 | -10 | 2 | 2 | -22 | 204*
O=C(NCCCO)c1cc2ccccc2[nH]1 | -8 | -31 | 3 | 7 | 2 | 1
Cc1cccc(Oc2cc(NC(=O)c3nc4nc(-c5ccccc5)cc(C(F)(F)F)n4n3)cc([N+](=O)[O-])c2)c1 | / | / | / | / | -13 | /
Cc1ccc(C(=O)Nc2ccc(C(=O)NN=Cc3cccnc3)cc2)cc1 | / | / | / | / | -4 | /
O=C(NC1CCN(C(=O)Nc2cccc(F)c2)CC1)c1ccco1 | 6 | -27 | -2 | -17 | 58* | -1
CCCS(=O)(=O)N1CCN=C1SCc1ccc(C(F)(F)F)cc1 | / | / | / | / | -12 | /
COc1ccc(OC)c(Nc2nc(CC(=O)NCCc3c[nH]c4ccccc34)cs2)c1 | / | / | / | / | 16* | /
Cc1nc(N)nc(N)c1/C=C/C(C)(C)c1ccc(Cl)cc1 | 21 | 50 | 8 | 69* | -7 | 151*

Assay outcomes deposited in PubChem by several laboratories.
